The values that follow come from PubChem BioAssay AID1259343 (VanderVen Lab, College of Veterinary Medicine, Cornell …, 2017).

Among all 6,200 compounds or so, about 2,900 (47%) were called active. The set was probably picked from earlier hits. Some of the results follow. A number with no mark means an inactive call. No stated cut-off is given here; in the data, active means inhibition above about 50%; inactive means the rest.

In general, inhibition refers to the relative decrease from the control value, in per cent.

A short description of this experiment: Mycobacterium tuberculosis growth inhibition, primary screen (AID 1259343). As to conditions: inhibition: at 10 µM, active compounds read high; outcome: 10 uM.
As for `COc1ccc(-c2cnc(CN(C)c3ccccc3F)o2)cc1`, the inhibition is 83.9% (active).

`O=C(Nc1cccc(/C=C/c2ccccn2)c1)C1CCCC1`: the inhibition was 97.1% (active).

`O=C(C=Cc1ccco1)NC1CCCC1`: the inhibition was 25.8%.

As to `Brc1ccccc1C1N=C(c2ccccc2)NO1` (stereo unspecified), the inhibition was 67.1% (active).

Turning to `COc1cccc(CNC(=O)c2ccc(-c3ccc(F)cc3)s2)c1`, the inhibition result is “inactive”.

Turning to `O=S(=O)(Nc1ccc(F)c(F)c1)c1cc(Cl)ccc1Cl`, the inhibition was 95.3% (active).

Take `Cc1ccc2nc(C3CCN(c4nncc(-c5ccc(Cl)cc5)n4)CC3)[nH]c2c1`: the inhibition was 37.6%.

In the case of `c1cc2c3c(cccc3c1)/C(=N/OCC1CO1)C2` (stereo unspecified), the inhibition was 101% (active).

Regarding `Fc1ccc(CN2CCN(c3cc(Oc4ccc(F)cc4Cl)ncn3)CC2)cc1`, the inhibition is 39.7%.

`C#CCN(CC=C)C(=O)c1cc(COc2cccc(C(F)(F)F)c2)on1`: the inhibition was 26.3%.

For the compound `CC(C)C1CC(=NNC(N)=S)C=C2CCCCC21` (stereo unspecified), the inhibition was 102% (active).

Turning to `O=C1c2cccc3cccc(c23)C(=O)N1CCCCCc1n[nH]c(=S)o1`, the inhibition is 29.7%.

As for `O=C(Nc1ccc(-c2cnc(C3CC3)o2)cc1)C1CCCC1`, the inhibition is -17.9%.

For the compound `Clc1ccc(CN2CCN(Cc3cnc(CC4CCCC4)[nH]3)CC2)cc1`, the inhibition is 84.3% (active).

For `CC1CC(=O)NN1C(=O)/C=C/c1cn(-c2ccccc2)nc1-c1ccccc1` (stereo unspecified), the inhibition is 38.7%.

Consider `COc1cc(C)ccc1OCCCOc1ccc([N+](=O)[O-])cc1`, for which the inhibition was 41.8%.

For the compound `COCCCC1CCN(Cc2nc(Cc3ccccc3Cl)no2)CC1`, the inhibition was 29.1%.

Turning to `O=C1c2ccccc2S(=O)(=O)N1c1ccc(Br)cc1`, the inhibition is -53.1%.

In the case of `COc1ccc2cc(C3CN(CCC(F)(F)C(F)F)CCO3)ccc2c1` (stereo unspecified), the inhibition was 42.7%.

On to `COc1cccc(Nc2nc(C(N)Cc3ccc(Cl)cc3)cs2)n1` (stereo unspecified), for which the inhibition is 80.4% (active).

Consider `Cc1ccc(OP(N)(=O)Oc2ccc(C)cc2)cc1`, for which the inhibition is -4.77%.

As for `CC(=O)N[C@@H]1C[C@H](Cc2ccccc2)O[C@H](c2ccc(Cl)cc2)C1`, the inhibition is 61% (active).

With `COc1ccc(NC(=O)c2ccc3c(c2)CCCC3)cn1`, the inhibition is 97.6% (active).

With `Cc1ccc(NC(=O)c2cnc3cc(C(=O)N(C)C)n(C)c3c2)cc1Cl`, the inhibition was 84.7% (active).

`CC1=C(C(=O)OCCOc2ccccc2)C(c2ccccc2[N+](=O)[O-])NC(=O)N1C` (stereo unspecified): the inhibition is -7.53%.

`CC(=O)Oc1ccc(N2C(=O)c3cccc4c([N+](=O)[O-])ccc(c34)C2=O)cc1`: the inhibition is 36.4%.

As for `O=C(O)c1ccc(OS(=O)(=O)c2ccc(Cl)c(Cl)c2)cc1`, the inhibition is 35.4%.

For `CCN(CC)c1ccc2cc(-c3csc(N/N=C\c4ccc(OC)cc4)n3)c(=O)oc2c1`, the inhibition is 25.9%.

`COc1ccc(CC(=O)Nc2cc(-c3cccs3)nn2-c2nc(C)c(C)c(=O)[nH]2)cc1`: the inhibition is 99.9% (active).

Consider `Cc1ccc(C)c(Oc2cc(-n3ncc(Cl)c(Cl)c3=O)nc(C)n2)c1`, for which the inhibition is 101% (active).

With `O=C1C2=C(Nc3ccccc3SC2c2cccs2)c2ccccc21` (stereo unspecified), the inhibition is 21.4%.
